rTrxR1 inhibitor: qHTS Assay for Inhibitors of Mammalian Selenoprotein Thioredoxin Reductase 1 (TrxR1): qHTS. Thioredoxin reductase 1, cytoplasmic (Rattus norvegicus), O89049. recombinant rTrxR1, NADPH fluorescence consumption, selenite substrate. Potency, µM (series often up to 114 µM), inactives show at the highest dose activity change, negative = inhibition, usual class: inhibitors. actives 1% (n = 390,000). AID 588453, 2011; note: potency is the fitted concentration of half-maximal effect; % is set by controls: 0 for no effect and ±100 for the full control effect; nearly all actives have a fitted effect of over 65% in size
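Rat TrxR1 (90 nM in the dispensed reagent) was pre-reduced with 400 uM NADPH for 5 min at room temperature, then incubated with compound for 15 min. After 400 uM selenite was added, NADPH fluorescence (Ex 340/Em 450 nm) was followed for 8 min.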
PLK1 PBD block: qHTS for Inhibitors of PLK1-PDB (polo-like kinase 1 - polo-box domain): Primary Screen; Potency, µM, without a hit: max response, negative = inhibition, usual class: inhibitors; Serine/threonine-protein kinase PLK1 (Homo sapiens), P53350; actives 2.8% (n = 360,000); Plk1 PBD binding of FITC phosphopeptide, fluorescence polarization; note: potency is the fitted concentration of half-maximal effect; series mostly up to about 57 µM; % is set by controls: 0 for no effect and ±100 for the full control effect; nearly all actives have a fitted effect of over 65% in size
mIDH1 inhibitor: qHTS for Inhibitors of mutant isocitrate dehydrogenase 1 (IDH1): qHTS. Isocitrate dehydrogenase [NADP] cytoplasmic (Homo sapiens), O75874. IDH1-R132H enzyme, NADPH consumption, diaphorase/resazurin fluorescence. Potency, µM (titrated, usually from 76.6 µM), for the others: top-dose activity change, negative = inhibition, most hits filed as inhibitors. actives 0.093% (n = 390,000); note: potency is the fitted concentration of half-maximal effect; % is set by controls: 0 for no effect and ±100 for the full control effect; nearly all actives have a fitted effect of over 65% in size
Target sequence (O75874 whole entry R132H, stated change not applied): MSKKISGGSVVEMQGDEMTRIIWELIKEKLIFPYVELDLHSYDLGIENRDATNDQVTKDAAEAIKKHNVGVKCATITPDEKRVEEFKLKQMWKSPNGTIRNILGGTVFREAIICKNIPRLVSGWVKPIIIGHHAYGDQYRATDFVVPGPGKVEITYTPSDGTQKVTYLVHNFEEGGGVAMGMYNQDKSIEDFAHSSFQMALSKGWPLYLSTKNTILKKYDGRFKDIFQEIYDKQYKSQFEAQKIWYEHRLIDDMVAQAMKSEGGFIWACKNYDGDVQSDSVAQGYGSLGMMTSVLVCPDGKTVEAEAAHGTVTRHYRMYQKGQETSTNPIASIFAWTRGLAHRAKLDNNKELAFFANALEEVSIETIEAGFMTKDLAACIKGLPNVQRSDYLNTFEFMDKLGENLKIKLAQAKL
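IDH1-R132H (0.5 ug/mL) preincubated 30 min with compound, then NADPH (0.016 mM) and alpha-KG (2 mM) added; 80 min at RT, pH 7.5. Remaining NADPH coupled via diaphorase/resazurin to fluorescence (540/590 nm); concentration-response curves normalized to no-enzyme control.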
VDR inh: Inhibitors of the vitamin D receptor (VDR): qHTS; VDR-SRC2-3 peptide fluorescence polarization, 2 h; Vitamin D3 receptor (Homo sapiens), P11473; actives 0.93% (n = 400,000); AID 504847, 2011; Potency, µM, for the others: max response, negative = inhibition, hits mostly inhibitors; note: potency is the fitted concentration of half-maximal effect; % is set by controls: 0 for no effect and ±100 for the full control effect
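Inhibition of the VDR/SRC2-3 peptide interaction is quantified by fluorescence polarization. Compounds (23 nl, pintool) incubate with the reagents for 2 hours at ambient room temperature.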
Sfp PPTase inh: qHTS Assay for Inhibitors of Bacillus subtilis Sfp phosphopantetheinyl transferase (PPTase) | 4'-phosphopantetheinyl transferase ffp (Bacillus subtilis), Q9F4F7 | Biochemical Sfp PPTase activity, qHTS | Potency, µM, inactives show largest response in the series, negative = inhibition, actives largely listed as inhibitors | actives 3.5% (n = 310,000) | AID 1490, 2009;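 note: the enzyme is Sfp with the accession as filed and its product quenches rhodamine fluorescence; potency is the fitted concentration of half-maximal effect; 0% = enzyme reaction without inhibitor and -100% = no enzyme wells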
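Step 1, compound plus 15 nM Sfp-PPTase, 15 min, room temperature. Step 2, add rhodamine-CoA (5 uM) and BHQ-2-YbbR (12.5 uM). Step 3, read 525/598 nm fluorescence at 0 and 30 min.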
TrxR1 substrate: qHTS Assay for Substrates of Mammalian Selenoprotein Thioredoxin Reductase 1 (TrxR1): qHTS; Thioredoxin reductase 1, cytoplasmic (Rattus norvegicus), O89049; AID 588456, 2011; purified TrxR1 substrate turnover, NADPH consumption readout; actives 0.01% (n = 390,000); Potency, µM (series often up to 114 µM), for the others: at the highest dose activity change, negative = substrate turnover; note: potency is the fitted concentration of half-maximal effect; % is set by controls: 0 for no effect and ±100 for the full control effect; nearly all actives have a fitted effect of over 50% in size
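Rat TrxR1, dispensed at 90 nM, was prereduced with 400 uM NADPH (final) for 5 min at ~22 deg C, then incubated with compound 15 min before 400 uM selenite. A first-read NADPH fluorescence drop versus no-compound background flagged substrates.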
USP1-UAF1 confirm: Inhibitors of USP1/UAF1: Hit Validation in Primary Assay; Potency, µM (doses to about 114 µM), without a hit: at the highest dose activity change, negative = inhibition, usual class: inhibitors; shares compounds with VDR inh; Ub-Rhodamine cleavage, fluorescence kinetic read; actives 50% (n = 50)
VDR confirm: qHTS for Inhibitors of the vitamin D receptor (VDR): Hit Validation in Primary Screen; shares compounds with VDR inh; Potency, µM, most hits filed as inhibitors; VDR-coactivator inhibition assay, qHTS confirmation; actives 89% (n = 840); note: potency is the fitted concentration of half-maximal effect
VDR FP: qHTS for Inhibitors of the vitamin D receptor (VDR): Hit Validation using a Fluorescein Assay. actives 48% (n = 840). AID 602200, 2012. Potency, µM (highest dose often 57.1 µM), for the others: at the highest dose activity change, negative = inhibition, most hits filed as inhibitors. VDR-coactivator binding, fluorescein fluorescence polarization. shares compounds with VDR inh; note: potency is the fitted concentration of half-maximal effect
VDR bla reporter: qHTS for Inhibitors of the vitamin D receptor (VDR): Hit Validation using a Beta-Lactamase Assay; Potency, µM (series often up to 46.1 µM), without a hit: at the top dose activity change, negative = inhibition, actives largely listed as inhibitors; VDR beta-lactamase reporter cells, FRET ratio; cells co-treated with VDR agonist LG190178; actives 23% (n = 840); shares compounds with VDR inh; note: potency is the fitted concentration of half-maximal effect; % is set by controls: 0 for no effect and ±100 for the full control effect
VDR cytotox: qHTS for Inhibitors of the vitamin D receptor (VDR): Hit Validation using a Cytotoxicity Assay; shares compounds with VDR inh; AID 602204, 2012; Potency, µM (doses to about 48.3 µM), inactives show at the highest dose activity change, negative = cytotoxicity, most hits filed as cytotoxic; cytotoxicity counter-screen, cell viability, qHTS; actives 18% (n = 840);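 note: potency is the fitted concentration of half-maximal effect; plate controls were DMSO for no effect and high-concentration cycloheximide for full effect; nearly all actives have a fitted effect of over 75% in size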
Numbers without * were called inactive; [ ] = another dose, or the depositor's remark. This is a sample that favours compounds with a hit; in the whole collection about 5.2% have one here. Calls come from the whole dose curve; as a rule, active = well fitted curve in the direction sought with a large enough effect; inconclusive = small, poorly fitted or top-dose-only effect, or another doubt; inactive = no such curve, though single readings can be large; an effect the other way counts as inactive or inconclusive.

CCN1C/C(=C/c2cccc([N+](=O)[O-])c2)C(=O)/C(=C/c2cccc([N+](=O)[O-])c2)C1 was read as rTrxR1 inhibitor inconclusive, PLK1 PBD block -22.3%, mIDH1 inhibitor 0.9%, VDR inh 10µM*, Sfp PPTase inh -22.2%, TrxR1 substrate -11.1%, VDR confirm 3.36*, VDR FP inconclusive, VDR bla reporter 2.06µM* and VDR cytotox inconclusive.
CC(C)=NOCc1cccc(-c2cc(-c3ccccc3)no2)c1 was read as Sfp PPTase inh -5.3%.
For O=C(/C=C/c1cccc(Cl)c1)c1nc2ccccc2[nH]1 the results were rTrxR1 inhibitor inconclusive, PLK1 PBD block inconclusive, mIDH1 inhibitor -0.9%, VDR inh 44.7µM*, Sfp PPTase inh inconclusive, TrxR1 substrate 0.2%, VDR confirm 8.44*, VDR FP inconclusive, VDR bla reporter inconclusive and VDR cytotox inconclusive.
For CC1=C(CO)C(=O)OC([C@@H](C)C2CC[C@H]3C4C[C@H]5O[C@]56[C@@H](O)C=CC(=O)[C@]6(C)C4CC[C@]23C)C1 (stereo partly drawn) the results were rTrxR1 inhibitor -32.7%, PLK1 PBD block -28.8%, mIDH1 inhibitor -15.5%, VDR inh 17.8µM*, Sfp PPTase inh inconclusive, TrxR1 substrate 3.0%, VDR confirm 11.9*, VDR FP 10µM*, VDR bla reporter 5.8µM* and VDR cytotox inconclusive.
For CCCCOC(=O)NS(=O)(=O)c1sc(CC(C)C)cc1-c1ccc(Cn2c(CC)nc3c(C)cc(C)nc32)cc1 the results were rTrxR1 inhibitor inconclusive, VDR inh -2.8%, TrxR1 substrate inconclusive and USP1-UAF1 confirm inconclusive.
For C=C[C@@]1(C)CC(=O)[C@]2(O)[C@@]3(C)[C@H](O)CCC(C)(C)[C@@H]3[C@H](O)[C@H](OC(C)=O)[C@@]2(C)O1 the results were VDR inh 10.3% and Sfp PPTase inh 6.8%.
Screening O=C(O)c1ccccc1NS(=O)(=O)c1cccc(C(F)(F)F)c1 returned rTrxR1 inhibitor 6.8%, PLK1 PBD block -6.5%, mIDH1 inhibitor -4.5%, VDR inh -2.9%, Sfp PPTase inh 6.5% and TrxR1 substrate 3.9%[57.1 µM].
`CC(C)CN1C(=O)/C(=C(/C#N)C(=O)NC2CCCCC2)c2ccccc21` gave rTrxR1 inhibitor -5.7%, PLK1 PBD block inconclusive, mIDH1 inhibitor -3.0%, VDR inh inconclusive, Sfp PPTase inh 7.08µM*, TrxR1 substrate -1.0%, VDR confirm 2.82*, VDR FP 2.82µM*, VDR bla reporter 5.6% and VDR cytotox -3.2%.
Screening CC(=O)c1ccccc1NC(=O)COC(=O)C1=NN(c2ccccc2)C(=O)CC1 returned rTrxR1 inhibitor 10.1%, PLK1 PBD block -4.8%, mIDH1 inhibitor -2.1%, VDR inh -0.7% and TrxR1 substrate -6.9%[57.1 µM].
Screening CSc1nnc(NC(=O)c2nc(S(=O)(=O)Cc3ccccc3)ncc2Cl)s1 returned rTrxR1 inhibitor 31.6µM*, PLK1 PBD block 29.9µM*, mIDH1 inhibitor 2.7%, VDR inh inconclusive, Sfp PPTase inh -9.7%, TrxR1 substrate -7.8%, VDR confirm 10*, VDR FP 8.91µM*, VDR bla reporter 5.17µM* and VDR cytotox 26.7µM*.
O=C(OCC(=O)N1CCCC1=O)C1CCN(S(=O)(=O)c2c(Cl)cccc2Cl)CC1 was read as rTrxR1 inhibitor -2.8%, PLK1 PBD block -19.0%, mIDH1 inhibitor 3.4%, VDR inh -10.0%, Sfp PPTase inh 3.8% and TrxR1 substrate -9.2%.
`COc1cc(/C=C2/N=C(C3CCCCC3)OC2=O)cc(OC)c1OC` gave rTrxR1 inhibitor inconclusive, PLK1 PBD block -19.7%, mIDH1 inhibitor 9.4%, VDR inh 39.8µM*, Sfp PPTase inh inconclusive, TrxR1 substrate 3.7%, VDR confirm 16.8*, VDR FP 14.1µM*, VDR bla reporter 24.1% and VDR cytotox 14.5%.
`CN(C(=O)c1ccc(OCC=C(c2ccccc2)c2ccccc2)cc1)c1ccccc1I` gave rTrxR1 inhibitor -14.5%, VDR inh -4.5%, Sfp PPTase inh -6.8% and TrxR1 substrate -7.4%.
Screening CC(C)c1nnc(NC(=O)c2nc(S(=O)(=O)Cc3ccccc3)ncc2Cl)s1 returned rTrxR1 inhibitor 50.1µM*, PLK1 PBD block inconclusive, mIDH1 inhibitor 2.7%, VDR inh 15.8µM*, Sfp PPTase inh -7.2%, TrxR1 substrate -1.6%, VDR confirm 9.47*, VDR FP 7.94µM*, VDR bla reporter 6.51µM* and VDR cytotox 14.6µM*.
COc1ccc(C(=O)/C=C/C(=O)N(CC(=O)NC2CCCCC2)Cc2ccc(F)cc2)c(O)c1 was read as rTrxR1 inhibitor 3.98µM*, PLK1 PBD block 4.23µM*, mIDH1 inhibitor 4.6%, VDR inh 79.4µM*, Sfp PPTase inh 8.91µM*, TrxR1 substrate 7.3%, VDR confirm 10.6*, VDR FP 4.47µM*, VDR bla reporter 13µM* and VDR cytotox 9.2µM*.

Source: PubChem
